Drawing on PubChem BioAssay (NCATS), this text covers Potency and activity (max response) for 33 compounds.

Several values for one entry are separate records, joined by “and”; a condition that tells them apart may be missing. Identical values can stand only once. Results filed as inconclusive are left out. Some compounds were tested as several samples or in several runs, with calls that do not always agree. Activity calls are given as the source filed them. Calls follow the shape of the dose curve; as a rule, active = well fitted curve in the direction sought with a large enough effect; inconclusive = small, poorly fitted or top-dose-only effect, or another doubt; inactive = no such curve, though single readings can be large; an effect the other way counts as inactive or inconclusive.

Experiment [1] is described as follows: Viability qHTS for spleen associated tyrosine kinase inhibitor (SYKi) drug resistant MV4-11 cells (AID 1963824). Also: nearly all actives have a fitted effect of over 35% in size. The method, boiled down:
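CellTiter-Glo luminescence, read 10 min after reagent addition, reports viability after a 72 hr compound exposure. Cells are an MV4-11 line made resistant to SYK inhibition, seeded at 500 per well onto compound-containing plates.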
In general terms: qHTS replaces the single test concentration by a dilution series.

Experiment [2] is described as follows: Cellular viability qHTS for adrenocortical cancer (ACC) cell line SW-13 (AID 1963989). Also: nearly all actives have a fitted effect of over 65% in size.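 As to activity (max response): cells grown in serum-free medium with ITS supplement; % is scaled to controls: 0 for no effect and ±100 for the full control effect.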 The settings on record: SW-13 ACC cells viability, CellTiter-Glo, 48 h; activity (max response): stronger effect = lower value. An outline of the steps:
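IC50 and maximal-response values come from four-parameter logistic fits of titration data. SW-13 cells in serum-free medium received compounds (up to 46 uM final) for 48 h before CellTiter-Glo luminescence.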

Experiment [3] can be described thus: Cellular viability qHTS for adrenocortical cancer (ACC) cell line NCI-H295R (AID 1963990). Also: nearly all actives have a fitted effect of over 60% in size. The method, boiled down: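 Adrenocortical carcinoma cells, suspended at 300 000 cells/mL in serum-free DMEM plus ITS, rested overnight before pin transfer of compound. After two days' incubation, ATP-dependent luminescence was recorded and curve-fitted.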
Potency is read from the fitted curve at half-maximal effect.

Take `NCC(=O)Nc1cncc(-c2nn3c(=O)cc(N4CCNCC4)nc3s2)c1`: the Potency result in experiment [1] and in experiment [3] was “inactive” in each case. Also, the activity (max response) in experiment [2] was -17.3% (inactive).

For the compound `COc1c2occc2c(OC)c2c(=O)cc(C)oc12`, the Potency result in experiment [1] and in experiment [3] was “inactive” each time. Besides, the activity (max response) in experiment [2] is 12.7% (inactive).

For `COCCOc1ccc(N2CCN(CCn3ncc4c3nc(N)n3nc(-c5ccco5)nc43)CC2)cc1`, the Potency in experiment [1] is 0.103 µM (active). For the same compound, the activity (max response) in experiment [2] was -19.9% (inactive). Also, the Potency result in experiment [3] is “inactive”.

For `CC1(C)O[C@@H]2C[C@H]3[C@@H]4CCC5=CC(=O)C=C[C@]5(C)[C@@]4(F)[C@@H](O)C[C@]3(C)[C@]2(C(=O)CO)O1`, the Potency in experiment [1] is 10.6 µM (active). Moreover, in experiment [2], the activity (max response) is 4.2% (inactive) and -2% (inactive). For the same compound, in experiment [3], the Potency entry is “inactive”.

As to `CC(C)(C)C(=O)C(Oc1ccc(Cl)cc1)n1ccnc1` (centres undefined), the Potency in experiment [1] is 20.6 µM (active). In experiment [2], the activity (max response) was -11.3% (inactive). In experiment [3], the Potency result is “inactive”.

Turning to `COc1cc(O)cc(O)c1`, the Potency result in experiment [1] and in experiment [3] was “inactive” throughout. Besides, in experiment [2], the activity (max response) was -2.38% (inactive).

On to `COC1CC(C(=O)c2ccc3c(N)ncc(-c4ccc(-c5cnn(C)c5)cc4)c3n2)C1` (centres undefined), for which the Potency in experiment [1] was 0.296 µM (active). Further, in experiment [2], the activity (max response) is -16.1% (inactive). Further, the Potency result in experiment [3] was “inactive”.

Turning to `CCCCNc1ccc(C(=O)OCCN(C)C)cc1`, the Potency result in experiment [1] and in experiment [3] was “inactive” each time. For the same compound, the activity (max response) in experiment [2] was 4.21% (inactive).

As for `COc1ccc(Cl)c(Nc2nc3ccccc3nc2NS(=O)(=O)c2cccc(NC(=O)C(C)(C)N)c2)c1`, the figures for the Potency in experiment [1], in experiment [2] and in experiment [3] were 8.2 µM (active), 25.1 µM (active) and 20 µM (active), respectively.

Turning to `CC(=O)c1ccc2c(c1)c1cc(C(C)=O)ccc1n2CCNC(C)C`, the figures for the Potency in experiment [1], in experiment [2] and in experiment [3] were 0.525 µM (active), 1.58 µM (active) and 1.58 µM (active), respectively.

`CCN(CC)CCNc1ccc(C)c2sc3ccccc3c(=O)c12`: the Potency was 7.42 µM (active) in experiment [1], 25.1 µM (active) in experiment [2] and 15.8 µM (active) in experiment [3].

In the case of `O=C(NOCC(O)CO)c1cc(Br)c(F)c(F)c1Nc1ccc(I)cc1F` (centres undefined), the Potency in experiment [1] is 0.59 µM (active); in experiment [3], 15.8 µM (active).

As to `CN[C@@H](C)C(=O)N[C@H](C(=O)N1CCC[C@H]1C(=O)Nc1sc(-c2ncco2)nc1-c1ccccc1)C1CCCCC1`, in experiment [1], the Potency was 0.59 µM (active). In addition, the activity (max response) in experiment [2] is -5.71% (inactive). The Potency result in experiment [3] was “inactive”.

Consider `Nc1ncc(C(=O)NC2CN(C(=O)C3CC3)C2)c2ccc(-c3cccc(F)c3)nc12`, for which the Potency in experiment [1] is 7.42 µM (active). The Potency entry in experiment [3] is “inactive”.

Consider `Clc1cccc(C(c2ccc3nc[nH]c3c2)n2ccnc2)c1` (centres undefined), for which the Potency entry in experiment [1] was “inactive and 18.6 µM (active)”. Further, the activity (max response) in experiment [2] was 10.9% (inactive) and -12.2% (inactive). For the same compound, the Potency entry in experiment [3] was “inactive”.

On to `C=CC(=O)Nc1cccc(Oc2nc(Nc3ccc(N4CCN(C)CC4)c(F)c3)nc3[nH]ccc23)c1`, for which the Potency in experiment [1] is 0.525 µM (active); in experiment [3] it was 8.91 µM (active).

`CC(C)(CNC(=O)c1cccc(-c2noc(C(F)(F)F)n2)c1)c1coc(-c2ccccc2)n1`: the Potency in experiment [1] was 14.8 µM (active). In experiment [3], the Potency entry is “inactive”.

On to `C[C@H](NC(=O)/C(C#N)=C/c1cccc(Br)n1)c1ccccc1`, for which the values for the Potency in experiment [1] and in experiment [3] were 2.95 µM (active) and 28.2 µM (active), respectively.

For `CCCCCCCCCCCCCCCC[N+](C)(C)Cc1ccccc1`, the Potency in experiment [1] was 1.88 µM (active); in experiment [2] it was 8.2 µM (active); in experiment [3], 8.2 µM (active).

As for `Nc1cccc2c1CN([C@H]1CCC(=O)NC1=O)C2=O`, the Potency entry in experiment [1] and in experiment [3] was “inactive” each time. For the same compound, the activity (max response) in experiment [2] is -17.5% (inactive).

As for `C[C@]12CCC(=O)C=C1CC[C@H]1[C@@H]3CC[C@](O)(C(=O)CO)[C@@]3(C)C[C@H](O)[C@@]12F`, the Potency result in experiment [1] and in experiment [3] was “inactive” in each case. Moreover, in experiment [2], the activity (max response) was 6.22% (inactive).

As to `NS(=O)(=O)c1ccc(NC(=S)N2CCN(C/C=C/c3ccccc3)CC2)cc1`, the Potency in experiment [1] was 14.8 µM (active). In experiment [3], the Potency result is “inactive”.

With `CC(C)C(C)(C)C(C)(C)C(C)(C)S`, the Potency in experiment [1] was 5.45 µM (active). Moreover, the Potency entry in experiment [3] is “inactive”.

`Nc1ncnc2c1ncn2[C@@H]1O[C@H](CO)[C@@H](O)[C@H]1O`: the Potency entry in experiment [1] and in experiment [3] was “inactive” in each case. For the same compound, the activity (max response) in experiment [2] is -13.6% (inactive).

As to `CNC[C@H](O)[C@@H](O)[C@H](O)[C@H](O)CO`, the Potency entry in experiment [1] and in experiment [3] was “inactive” in each case.

Take `Cc1cc(C(=O)Nc2cc(Oc3ccc4nc(NC(=O)C5CC5)cn4n3)ccc2C)n(C)n1`: the Potency is 14.8 µM (active) in experiment [1] and 22.4 µM (active) in experiment [3].

For `O=S(=O)(c1cccc2c(I)cccc12)N1CCCNCC1`, the Potency in experiment [1] was 16.4 µM (active); in experiment [3], 25.1 µM (active).

Regarding `Nc1ncccc1-c1nc2ccc(-c3ccccc3)nc2n1-c1ccc(C2(N)CCC2)cc1`, the Potency in experiment [1] is 5.25 µM (active); in experiment [2], 25.1 µM (active); in experiment [3] it was 3.98 µM (active).

Take `COc1cc2c(NC3CCN(C)CC3)nc(N3CCCN(C)CC3)nc2cc1OCCCN(C)C`: in experiment [1], the Potency is 18.6 µM (active). Moreover, in experiment [3], the Potency entry is “inactive”.

As for `COc1ccc(-c2ccc3c(N4CCOC[C@@H]4C)nc(N4CCOC[C@@H]4C)nc3n2)cc1CO`, the values for the Potency in experiment [1] and in experiment [3] were 0.148 µM (active) and 0.178 µM (active), respectively.

On to `CCCCCCCCCCCCCCCCOP(=O)([O-])OCC[N+](C)(C)C`, for which the Potency in experiment [1] is 21.1 µM (active); in experiment [3] it was 23.1 µM (active).

Regarding `OCc1c[nH]c2ccccc12`, the Potency in experiment [1] is 24.3 µM (active); in experiment [3] it was 22.4 µM (active).

As to `CC(=O)Oc1ccc2c(c1)CC[C@@H]1[C@@H]2CC[C@]2(C)[C@@H](O)CC[C@@H]12`, the Potency is 15 µM (active) in experiment [1] and 18.4 µM (active) in experiment [3].
